# Measurements as given in PubChem BioAssay (NCATS).
# Several values for one entry are separate records, joined by “and”; a condition that tells them apart may be missing. Identical values can stand only once. Results filed as inconclusive are left out. Activity calls are given as the source filed them. Unless noted, calls come from the whole dose curve; as a rule, active = well fitted curve in the direction sought with a large enough effect; inconclusive = small, poorly fitted or top-dose-only effect, or another doubt; inactive = no such curve, though single readings can be large; an effect the other way counts as inactive or inconclusive.
# How the values were obtained:
# [1] = Primary qHTS for inhibitors of nuclear receptor binding SET domain protein 2 (NSD2) in an isogenic RCH-ACV NSD2 p.E1099K mutant (9B) (AID 1645876); note: nearly all actives have a fitted effect of over 70% in size
# [2] = Primary qHTS for inhibitors of nuclear receptor binding SET domain protein 2 (NSD2) in an RCH-ACV wild type WT cells (2C) (AID 1645877); note: nearly all actives have a fitted effect of over 70% in size
# [3] = biological target: Catechol O-methyltransferase (Homo sapiens) (UniProt P21964); experiment: Confirmatory Screen for Target Class Profiling of Small Molecule Inhibitors of Methyltransferases (AID 1745852; calls by dose curve; for activity change, negative = inhibition: % is set by controls: 0 for no effect and ±100 for the full control effect); conditions: MTase-Glo luminescence, SAH detection, recombinant enzyme; measured here: COMT max response; stronger effect = lower value
# Catechol O-methyltransferase (Homo sapiens), sequence (P21964 whole entry, looked up): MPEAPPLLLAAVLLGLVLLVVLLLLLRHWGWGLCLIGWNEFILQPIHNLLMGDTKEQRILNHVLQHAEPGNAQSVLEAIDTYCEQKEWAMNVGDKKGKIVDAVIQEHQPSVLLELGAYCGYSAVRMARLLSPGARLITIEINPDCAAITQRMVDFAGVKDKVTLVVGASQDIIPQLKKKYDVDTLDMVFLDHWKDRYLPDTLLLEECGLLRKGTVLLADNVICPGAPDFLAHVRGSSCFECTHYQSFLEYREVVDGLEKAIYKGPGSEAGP
# [4] = biological target: Guanidinoacetate N-methyltransferase (Homo sapiens) (UniProt Q14353); experiment: as above; conditions: MTase-Glo luminescence, SAH detection, recombinant enzyme; activity change, negative = inhibition: at 57.3 µM (top of the series) unless noted
# Potency is the fitted concentration of half-maximal effect.
structure (smiles),measurement,setting,value
Cc1ccc(F)c(NC(=O)Nc2ccc(-c3cccc4[nH]nc(N)c34)cc2)c1,Potency,[1],10.5 µM (active)
same,Potency,[2],8.33 µM (active)
CC(=O)O[C@]1(C(C)=O)CC[C@H]2[C@@H]3C=C(Cl)C4=CC(=O)[C@@H]5C[C@@H]5[C@]4(C)[C@H]3CC[C@@]21C,Potency,[2],inactive
O=C(N[C@@H](c1ccccc1)[C@@H]1CCCCN1)c1cccc(C(F)(F)F)c1Cl,Potency,[1],18.6 µM (active)
same,Potency,[2],16.6 µM (active)
CC[C@]1(O)C[C@@H]2CN(CCc3c([nH]c4ccccc34)[C@@](C(=O)OC)(c3cc4c(cc3OC)N(C)[C@H]3[C@@](O)(C(=O)OC)[C@H](OC(C)=O)[C@]5(CC)C=CCN6CC[C@]43[C@@H]65)C2)C1,Potency,[1],33.5 nM (active) and 84.1 nM (active) and 57.8 nM (active)
same,Potency,[2],26.6 nM (active) and 53.1 nM (active) and 36.5 nM (active)
same,activity,[3],7.74%
same,"activity change, negative = inhibition",[4],10.8%
COc1cc2ncnc(-n3nc(-c4ccccn4)nc3N)c2cc1OC,Potency,[1],1.59 µM (active)
same,Potency,[2],2.52 µM (active)
O=c1cc(-c2ccccc2)oc2cc(O)cc(O)c12,Potency,[1],16.6 µM (active)
same,Potency,[2],16.6 µM (active)
COc1cc(N2CCC(N3CCN(C)CC3)CC2)ccc1Nc1ncc(Cl)c(Nc2ccccc2S(=O)(=O)C(C)C)n1,Potency,[1],1.29 µM (active) and 3.72 µM (active)
same,Potency,[2],649 nM (active) and 1.48 µM (active)
same,activity,[3],-29.5%
same,Potency,[4],27.1 µM (active)
CCc1ccc(C=C2SC(=S)NC2=O)cc1,activity,[3],-2.96%
same,"activity change, negative = inhibition",[4],-3.11%
O=C(NOCC(O)CO)c1cc(Br)c(F)c(F)c1Nc1ccc(I)cc1F (stereo not given),Potency,[2],20.9 µM (active)
